{"source": "PubChem BioAssay AID1347416", "about": "(National Center for Advancing Translational Sciences (NCATS), 2020)", "note": "Out of some 4,100 compounds screened, about 1,600 (39%) were called active. Roughly 25% stayed inconclusive and do not appear here. Calls follow the shape of the dose curve; as a rule, active = well fitted inhibition curve with a large enough effect; inconclusive = small, poorly fitted or top-dose-only effect; inactive = no such curve, though single readings can be large or run the other way. The list shows a part of the results. % is scaled to controls: 0 for no effect and ±100 for the full control effect; potency is read from the fitted curve at half-maximal effect."}
{"experiment": "qHTS Validation assay for Inhibitors of Plasmodium falciparum Dd2 growth in vitro; also: nearly all actives have a fitted effect of over 70% in size", "settings": "P. falciparum Dd2 in RBCs, SYBR Green growth, 72 h; series mostly up to 28.7 µM; activity change, negative = inhibition: at the top concentration", "description": "Malaria, a parasitic disease spread to humans through the bite of a Plasmodium infected Anopheles mosquito, continues to be a global health burden affecting millions of people, with an estimated 228 million cases and 405,000 deaths in 2018. Concerns about safety and limitations of current antimalarial treatments strongly emphasize the need to develop new therapeutic options. The scarce number of chemotypes and validated drug targets with efficacy against the liver stage, have hindered development of new antimalarials. To address this, a chemoprophylactic drug discovery effort was conducted through a combined phenotypic high-throughput asexual blood stage and liver stage screen, providing a robust foundation to identify liver-stage active lead chemotypes. Compounds were initially screened against Plasmodium falciparum Dd2 strain parasites using a in vitro SYBRGreen-1 based 72 hr proliferation assay to identify novel chemotypes to advance to liver stage assays. NIH/NCATS Early Translation Branch Assay Submitter (PI): Anton Simeonov Ph.D.\n[…] Assay Protocol: PROTOCOL TABLE (as described by Inglese et al., 2007) SEQUENCE No. (e.g., 1, 2, 3, etc.); PARAMETER (e.g., Cells, Incubation, Reagent, etc.); VALUE; DESCRIPTION SEQUENCE, Parameter, Description 1; Reagent; 3 uL complete malaria growth medium, 1536 TC treated Black clear bottom plate 2; Controls; 23 nL positive control artesunate (300 nM final) to column 1; Neutral control DMSO to columns 2-4 3; Compound; 23 nL of compounds in dose response concentration (29 uM to 0.5 nM final) 4; Reagent; 5 uL malaria infected red blood cells (2.5% hematocrit final, 0.3% parasitemia 5; Time; 72 hours at 37C (5% O2, 5% CO2, 90% N2; 95% Rh) 6; Reagent; 2 uL lysis buffer/SYBRGreen-1, 25 sec shake immediately following dispense 7; Time; ~16 hours at 37C (5% O2, 5% CO2, 90% N2; 95% Rh) 8; Detector; EnVision (PerkinElmer) bottom read at 485/14nm excitation and 535/25 nm emission NOTES (numbers refer to sequence above): 1; Complete Malaria Growth Media: 1X RPMI-1640 w/L-glutamine, 5.5g/L Albumax II, 367 uM Hypoxanthine, 25 mM HEPES, 0.25% Sodium Bicarbonate, 35 uM Gentamicin sulfate 2; Controls were added using the Kalypsis Pintool (Wako USA) equipped with 1536 pinhead 3; Compounds were added in a 7-point, titration with a high final concentration of 29 uM by Pintool from seven inter-plate titrations of library plates and two DMSO control plates at the beginning and end (see Yasgar et al., 2008). 4; Red blood cells infected with Plasmodium falciparum Dd2 parasites were used. 6; Lysis buffer: 20 mM Tris-HCl, 10 mM EDTA, 0.16% Saponin, 1.6% Triton-X, 10X SYBR Green. REFERENCE: Inglese J, Shamu CE, Guy RK. 2007. Reporting data from high-throughput screening of small-molecule libraries. Nat Chem Biol. doi:10.1038/nchembio0807-438 Yasgar A, Shinn P, Jadhav A, Auld D, Michael S, Zheng W, Austin CP, Inglese J, Simeonov A. 2008. Compound Management for Quantitative High-Throughput Screening. J Lab Autom 13:79-89. doi:10.1016/j.jala.2007.12.004"}
{"compound": "Cc1cc(N2CCC(N(C)C3CCCC3)CC2)nc2cc(O)ccc12", "Potency": "5.96 µM (active)"}
{"compound": "COc1ccc(C2C(C(=O)N3CCCCC3)CC(=O)N2c2ccc(OC)cc2)cc1", "note": "(stereo not drawn)", "Potency": "7.5 µM (active)"}
{"compound": "COc1cc(OC)c(NC2=CC(=O)C(=O)c3ccccc32)cc1Cl", "Potency": "2.99 µM (active)"}
{"compound": "O=C1[C@H]2CN(Cc3cc(F)ccc3F)C[C@H]2C(=O)N1Cc1ccc2c(c1)OCO2", "activity change, negative = inhibition": "10.3% (inactive)"}
{"compound": "COc1cccc(CNC(=O)N[C@@H]2CN(Cc3ccncc3)C[C@H]2CN(C)C)c1", "activity change, negative = inhibition": "0% (inactive)"}
{"compound": "COc1ccc(-n2cc(CNCCCn3ccnc3)c(-c3ccccc3Cl)n2)cc1", "Potency": "3.35 µM (active)"}
{"compound": "CN1C(=O)[C@H]2CN(Cc3ccc(C#N)cc3)C[C@H]2C1=O", "activity change, negative = inhibition": "14.4% (inactive)"}
{"compound": "O=C(c1cc(-c2ccccc2)n[nH]1)N1CCCC(Cc2noc(-c3cnccn3)n2)C1", "note": "(stereo not drawn)", "activity change, negative = inhibition": "1.43% (inactive)"}
{"compound": "CCCCCn1c(=O)[nH]c2cc(C(=O)NCc3ccc(OC)cc3)ccc2c1=O", "activity change, negative = inhibition": "0.541% (inactive)"}
{"compound": "COc1cc2c(cc1OC)CN(C(=O)c1ccco1)CC2", "activity change, negative = inhibition": "46.3% (inactive)"}
{"compound": "Cc1noc(C)c1-c1cc2cc(CN(C)C)oc2c(NCc2cccnc2)n1", "Potency": "1.22 µM (active)"}
{"compound": "CN(C)c1cccc(C(=O)N2CCC(c3n[nH]c(=O)n3-c3ccccc3)CC2)c1", "activity change, negative = inhibition": "-10.6% (inactive)"}
{"compound": "COc1ccc2[nH]c(C[C@@H]3C[C@@H](C(C)C)[C@H](CNCc4ccccc4O)C=C3C)nc2n1", "Potency": "0.243 µM (active)"}
{"compound": "O=C(CCC1CCCC1)N1CC(c2nnc(-c3ccncc3)o2)C2(CCOCC2)C1", "note": "(stereo not drawn)", "activity change, negative = inhibition": "10.2% (inactive)"}
{"compound": "O=C(CC1CCN(C(=O)c2cccs2)C1)NCc1ccccc1", "note": "(stereo not drawn)", "activity change, negative = inhibition": "9.3% (inactive)"}
{"compound": "COc1cc2c(cc1OC)C(c1ccccc1N)=NCC2", "activity change, negative = inhibition": "-18.1% (inactive)"}
{"compound": "O=C(Nc1ccc([C@@H](O)[C@H]2COCC(=O)N2Cc2ccccc2F)cc1)c1ccccc1", "activity change, negative = inhibition": "3.31% [at 43.1 µM] (inactive)"}
{"compound": "COC(=O)C1=C(C)N(c2ccc(OC)cc2)C(C)=C(C(=O)OC)C1c1ccccc1", "Potency": "9.44 µM (active)"}
{"compound": "O=C1NC(=NC2CCCC2)C2(CCN(Cc3ccccc3)C2)N1c1cc(F)cc(F)c1", "note": "(stereo not drawn)", "Potency": "7.5 µM (active)"}
{"compound": "Cc1nc2cc(F)ccc2n1C1CCN(C(=O)c2c(F)cccc2F)CC1", "Potency": "5.96 µM (active)"}
{"compound": "CCCn1c(=N)c(C(=O)NC2CCCC2)cc2c(=O)n3cccc(C)c3nc21", "Potency": "5.96 µM (active)"}
{"compound": "OC(COc1ccccc1CNCCc1ccccc1)CN1CCSCC1", "note": "(stereo not drawn)", "Potency": "2.11 µM (active)"}
{"compound": "Cc1nn(-c2ccccc2)c(C)c1/C=N/Nc1nc2ccccc2[nH]1", "Potency": "1.5 µM (active)"}
{"compound": "Cc1ccc(-c2c(C(=O)N/N=C/c3cccc(Cl)c3)nnn2-c2nonc2N)cc1", "Potency": "0.237 µM (active)"}
{"compound": "CCNC(=O)N1CCCCCC1CN1CCc2ccccc2C1", "note": "(stereo not drawn)", "activity change, negative = inhibition": "-9.47% (inactive)"}
{"compound": "CC(C)(C)CC(C)(C)c1ccc(O)c(Cc2ccc(Cl)cc2Cl)c1", "Potency": "1.68 µM (active)"}
{"compound": "CC(=O)c1cccc(NS(=O)(=O)c2cc(-c3cnc(C4CC4)o3)ccc2C)c1", "activity change, negative = inhibition": "8.42% (inactive)"}
{"compound": "O=c1cc(-c2ccccc2)[nH]c2ccc(F)cc12", "Potency": "5.96 µM (active)"}
{"compound": "Cc1nnc2n1CCC(N(C)S(=O)(=O)c1cn(C)cn1)CC2", "note": "(stereo not drawn)", "activity change, negative = inhibition": "10.2% (inactive)"}
{"compound": "Oc1ccc(Cl)cc1CNCc1cccc2ccccc12", "Potency": "0.842 µM (active)"}
{"compound": "COc1ccc(NC(=O)c2nnn3c2CN(Cc2cccc(Cl)c2)C(=O)CC3)c(C)c1", "Potency": "2.17 µM (active)"}
{"compound": "CC(C)c1ccccc1OCC(O)CN(CC(O)COc1cccc2ccccc12)C(C)C", "note": "(stereo not drawn)", "Potency": "2.37 µM (active)"}
{"compound": "CCOc1ccc(NC(=O)Nc2cc(OCC(F)(F)F)cc(OCC(F)(F)F)c2)cc1", "Potency": "13.3 µM (active)"}
{"compound": "O=C(c1ccc(F)c(Cl)c1)N1CCC[C@H]1c1nc(-c2ccccc2)no1", "activity change, negative = inhibition": "11.4% (inactive)"}
{"compound": "CCN(CC)CC(O)COc1ccccc1C(=O)CCc1ccccc1", "note": "(stereo not drawn)", "Potency": "1.5 µM (active)"}
{"compound": "CC(=O)N1CCCC(c2nn(C)c(=O)n2C2CCCC2)C1", "note": "(stereo not drawn)", "activity change, negative = inhibition": "40.2% (inactive)"}
{"compound": "COc1ccc(C2C=C(c3ccc(F)cc3)Nc3nc(-c4ccc(Cl)cc4)nn32)cc1", "note": "(stereo not drawn)", "Potency": "0.75 µM (active)"}
{"compound": "CCOC(=O)c1c(NC(=O)C[n+]2ccc(N(C)C)cc2)sc(C)c1C", "Potency": "1.33 µM (active)"}
{"compound": "Cc1cc(Nc2sc(C(=O)c3ccc(F)cc3)c(N)c2C(=O)Nc2ccc(F)cc2)ccc1Cl", "Potency": "0.75 µM (active)"}
{"compound": "Cc1noc(C)c1S(=O)(=O)N1CCc2nc3cc(-c4ccccc4)[nH]n3c(=O)c2C1", "activity change, negative = inhibition": "4.23% (inactive)"}
{"compound": "COc1ccccc1S(=O)(=O)Cc1ccc(C(=O)NCc2cccs2)o1", "activity change, negative = inhibition": "5.1% (inactive)"}
{"compound": "COc1ccc(-c2nn(-c3ccc(F)cc3)c(OC(C)=O)c2-c2ccc(NC(C)=O)cc2)cc1OC", "Potency": "15 µM (active)"}
{"compound": "O=C(COc1ccccc1)NC1CC(=O)N(c2ccc3c(c2)OCCO3)C1", "note": "(stereo not drawn)", "activity change, negative = inhibition": "-5.97% (inactive)"}
{"compound": "CCOc1ccccc1NC(=O)N1CCC([C@@H]2[C@H](OC)C(=O)N2C(C)C)CC1", "activity change, negative = inhibition": "20.9% (inactive)"}
{"compound": "CCN(CC)CCNC(=O)c1cn(CC)c2ccc(S(=O)(=O)N3CCOCC3)cc2c1=O", "activity change, negative = inhibition": "29.7% (inactive)"}
{"compound": "Cn1cnnc1-c1nn(C)c2c1CN(C(=O)c1cc3ccccc3[nH]1)CC2", "activity change, negative = inhibition": "-20.5% (inactive)"}
{"compound": "O=C(c1ccc2c(c1)N(Cc1ccc(Cl)cc1)C(=O)c1ccccc1S2(=O)=O)N1CCCC1", "activity change, negative = inhibition": "-8.99% (inactive)"}
{"compound": "CC1(CNc2ccccc2)COc2ccc(C(=O)NCCc3ccccc3)cc2N1", "note": "(stereo not drawn)", "activity change, negative = inhibition": "-37.5% [at 43.1 µM] (inactive)"}
{"compound": "COc1cc(OC)c(NC(=O)Cn2c(C)cc3nc4n(c(=O)c32)CCCCC4)cc1Cl", "activity change, negative = inhibition": "-29.8% (inactive)"}
{"compound": "CCC(=O)N1CCCCCCN(C)C(=O)[C@@H]2CCC[C@@H]21", "activity change, negative = inhibition": "9.66% (inactive)"}
{"compound": "CC(C)(C)NC(=S)Nc1ccc(Nc2ccccc2)cc1", "activity change, negative = inhibition": "-11.7% (inactive)"}
{"compound": "CN(C1CCOCC1)C1CCN(C(=O)c2cccc(Cl)c2)CC1", "activity change, negative = inhibition": "-5.93% (inactive)"}
{"compound": "O=S(=O)(Nc1cc2nc3ccccc3nc2n1Cc1ccccc1)c1ccc(Cl)cc1", "Potency": "1.19 µM (active)"}
{"compound": "CCOC(=O)c1[nH]c(C)c(CCC(=O)N2CCN(c3cc(C)ccc3C)CC2)c1C", "Potency": "1.33 µM (active)"}
{"compound": "COc1cc(Cc2cc(N)nc(N)n2)cc(OC)c1OC", "activity change, negative = inhibition": "46.1% (inactive)"}
{"compound": "O=c1[nH]c(N2CCOCC2)nc2c1CCN(Cc1cccc(C(F)(F)F)c1)CC2", "activity change, negative = inhibition": "-22.4% (inactive)"}
{"compound": "CC1CCN(C(=O)C[C@@H]2c3nc(NC(=O)c4cccc(F)c4)sc3C[C@@H]3[C@](C)(CO)[C@H](O)CC[C@]32C)CC1", "Potency": "10.6 µM (active)"}
{"compound": "Cc1cc(NC(=O)CN2CCN(c3ccc(O)cc3)CC2)no1", "Potency": "4.73 µM (active)"}
{"compound": "CN(C)c1cc(=O)c2ccnc(N3CCN(c4ccccn4)CC3)c2o1", "activity change, negative = inhibition": "12.8% [at 43.1 µM] (inactive)"}
{"compound": "COCCN1C(=O)CS(=O)(=O)C12CCN(C(=O)C1(c3ccccc3)CC1)CC2", "activity change, negative = inhibition": "1.25% (inactive)"}
{"compound": "CN(CCn1cc(-c2nccn2C)nn1)S(C)(=O)=O", "activity change, negative = inhibition": "39.1% (inactive)"}
{"compound": "O=C(Nc1ccccc1F)N1CCCCCC1c1nc(-c2cccnc2)no1", "note": "(stereo not drawn)", "activity change, negative = inhibition": "23.3% (inactive)"}
{"compound": "Cc1cccc(OCC(=O)N2CCC(c3n[nH]c(=O)n3-c3ccccc3)CC2)c1", "activity change, negative = inhibition": "-6.79% (inactive)"}
{"compound": "Cc1ccc(S(=O)(=O)Nc2cc(C)cn(Cc3ccc(F)cc3)c2=O)cc1", "activity change, negative = inhibition": "-2.09% (inactive)"}
{"compound": "CC(C)c1ccc(CN2CCc3ncc(C(=O)NCCN4CCNC4=O)n3CC2)cc1", "activity change, negative = inhibition": "21.5% [at 43.1 µM] (inactive)"}
{"compound": "CC(=O)Nc1ccc(S(=O)(=O)N2CCC(n3c(C)nc4cccnc43)CC2)cc1", "activity change, negative = inhibition": "23.5% (inactive)"}
{"compound": "O=C(NCCc1nc(-c2cccnc2)no1)c1coc2c1C(=O)CCC2", "activity change, negative = inhibition": "32.2% (inactive)"}
{"compound": "C/C(=N\\Nc1ncnc2sc(C)c(C)c12)c1ccccn1", "Potency": "1.33 µM (active)"}
